# PubChem BioAssay (Tox21)
# Results filed as inconclusive are left out. A call without a number means that no potency is given here. Values without a mark were called inactive. Activity calls are given as the source filed them. Calls come from the whole dose curve; as a rule, active = well fitted cell-killing curve with a large enough effect in the repeat runs; inconclusive = weak or mixed curves, or effect the other way; inactive = no such curve, though single readings can be large or run the other way.
# Test: qHTS assay to identify small molecule antagonists of the sonic hedgehog signaling (Shh) pathway - cell viability counter screen (AID 1259367); note: nearly all actives have a fitted effect of over 55% in size
# Settings: NIH/3T3 Gli1-Luc viability, CellTiter-Fluor, 24 h; series mostly up to 92.4 µM
# Text: National Center for Advancing Translational Sciences [NCATS]
# NIH Chemical Genomics Center [NCGC]
# U.S. Environmental Protection Agency [EPA]
# National Institutes of Environmental Health Sciences [NIEHS]
# National Toxicology Program [NTP]
# U.S. Food and Drug Administration [FDA]
# The sonic hedgehog (Shh) pathway is essential for normal embryonic development. Dysregulation of the Shh pathway can cause severe developmental defects in organs. Therefore chemicals that interfere with the pathway are potential developmental toxicants. A cell line designated 3T3Gli1-Luc (DMB/OARSA/CFSAN/FDA, Laurel, MD), a NIH/3T3 derived clone containing stably integrated Gli1-Luc reporter is used to detect chemical interference of the Shh pathway, by changes in the expression of the firefly Luc gene under the control of the Gli1 transcriptional response element. This cell line was used to screen Tox21 libraries for identifying and prioritizing the potential developmental toxicants that interfere Shh pathway. Conditioned medium-stimulated mode was used to screen for chemicals inhibiting Shh signaling. The cytotoxicity of the compounds was tested in parallel by measuring the cell viability using CellTiter-Fluor assay system (Promega, Madison, WI) in the same wells.
# Tox21 Assay Protocol Summary:
# 3T3 Gli1-Luc cells were dispensed at 2,000 per well in 5uL of culture medium into white solid bottom 1536-well plates (Greiner Bio-One, Monroe, NC) using a Multidrop Combi (Thermo Scientific, Waltham, MA) dispenser. The assay plates were incubated at 37 C and 5% CO2 for 4hr, and then 23nL of compounds dissolved in DMSO and positive control were transferred using a Pintool station (Wako, San Diego, CA). The compound transfer was followed by the addition of 1ul conditioned medium or assay buffer using two separate tips of Flying Reagent Dispenser (FRD, Aurora Discovery, San Diego, CA). The assay plates were incubated at 37C and 5% CO2 for 24hr. For viability read, after 23hr of compound treatment, 1uL of CellTiter-Fluor reagent (Promega Corporation, Madison, WI) was added to each well of the assay plates using Flying Reagent Dispenser (FRD, Aurora Discovery, San Diego, CA) and incubated the assay plates at 37C for 1hr. The fluorescence signal was quantified using a ViewLux plate reader (Perkin Elmer, Shelton, CT).
Structure (SMILES),Potency,"viability change, negative = cytotoxic"
CN1C(=O)CC(c2ccccc2)C1=O (stereo not given),inactive,
COc1cc(C)ccc1C(C)C,inactive,
C=CCCC=C,inactive,
CCOC(=O)[C@H](CCc1ccccc1)N[C@@H](C)C(=O)N1Cc2cc(OC)c(OC)cc2C[C@H]1C(=O)O,inactive,
CCOC(=O)NCCC[Si](OCC)(OCC)OCC,inactive,
CCC/C=C/CO,inactive,
CCCCCCCCCCCCOCCOS(=O)(=O)O,inactive,
CCOc1ccccc1N,inactive,
NC1=NCC2c3ccccc3Cc3ccccc3N12 (stereo not given),inactive,
NS(=O)(=O)c1cc(-c2nn[nH]n2)c(NCc2cccs2)cc1Cl,inactive,
CCc1nnc(NS(=O)(=O)c2ccc(N)cc2)s1,inactive,
COC(=O)c1ccc2cc(C(=O)OC)ccc2c1,,-4.66% [at 19 µM]
Cn1cnc2c(F)c(Nc3ccc(Br)cc3Cl)c(C(=O)NOCCO)cc21,inactive,
OCCN1CCN(CCO)CC1,inactive,
Cc1nnc(SCC2=C(C(=O)O)N3C(=O)[C@@H](NC(=O)Cn4cnnn4)[C@H]3SC2)s1,inactive,
O=CCCc1ccccc1,inactive,
CC(=O)O[C@H]1CC[C@@]2(C)C(=CC[C@@H]3[C@@H]2CC[C@]2(C)C(C(C)=O)=CC[C@@H]32)C1,inactive,
Cc1ccsc1C(=CCCN1CCC[C@@H](C(=O)O)C1)c1sccc1C,inactive,
CN(C)CC[C@@H](c1ccc(Cl)cc1)c1ccccn1,inactive,
CCCC(CCC)(C(=O)OCC)C(=O)OCC,inactive,

Structure (SMILES),Potency,"viability change, negative = cytotoxic"
CC(=O)OC(C)OC(C)=O,inactive,
CC(C)C(=O)OC/C=C/c1ccccc1,inactive,
CC(C)=CCC[C@](C)(O)[C@@H]1CC=C(C)CC1,inactive,
CC(C)Nc1nc(N)nc(Cl)n1,inactive,
CNCCC(Oc1ccccc1OC)c1ccccc1 (stereo not given),inactive,
CCCC1CCC(=O)O1 (stereo not given),inactive,
CCC(=O)Nc1ccc(O)cc1,inactive,
CCN(CC)C(=O)N(CC)CC,inactive,
Cc1ncc(CO)c(CN)c1O,inactive,
CC(C)S,inactive,
COC(=O)/C=C(/C)N,inactive,
COc1cc(N)c(Cl)cc1C(=O)NC1CCN(Cc2ccccc2)CC1,inactive,
Cc1onc(-c2ccccc2)c1C(=O)Cl,inactive,
CC1=C(CC(=O)O)c2cc(F)ccc2/C1=C\c1ccc(S(C)(=O)=O)cc1,inactive,
CN1CCN(c2c(F)cc3c(=O)c(C(=O)O)cn(CCF)c3c2F)CC1,inactive,
CN(CCCN1c2ccccc2CCc2ccccc21)CC(=O)c1ccc(Cl)cc1,inactive,
CCCNC(C)(C)COC(=O)c1ccccc1,inactive,
O=C(O[C@@H](C(=O)O)[C@@H](OC(=O)c1ccccc1)C(=O)O)c1ccccc1,inactive,
CCOc1ccc(NS(=O)(=O)c2ccc(N)cc2)nn1,inactive,
C=O,inactive,
